Assay results from PubChem BioAssay.
Calls of active or inactive are those of the source.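 Rule for the calls, unless noted: active = fluorescence slope after compound addition differing from the mean of all screened samples at 99.7% confidence, in either direction; inactive = the rest.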

What was measured:
[1] = inhibitors of TNFa-induced NFkB p65 translocation, primary screen, imaging, HUVEC, MLSMR starter and 10KST1 sets (AID 438;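 active = inhibition above 20% together with a positive visual image hit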;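 note: compound added about 3h40 before a 20 min TNFalpha stimulation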;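 for inhibition: signal is the nuclear over cytoplasmic p65 intensity ratio per well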); conditions: HUVEC TNFa-induced p65 nuclear translocation; cell count: measured here: nuclei count (cytotoxicity indicator), at 2.08 µM; inhibition: at 2 µM, stronger effect = higher value, 0% TNFa-plus-vehicle, 100% no-TNFa wells
[2] = inhibitors of mutant huntingtin aggregation, primary screen, imaging, exon1htt(103Q)mCFP cells, high-content imaging (AID 483;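 active = visual image review flags a hit and inhibition of aggregation exceeds 20%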;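 note: compound exposure lasted 3 days before fixation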;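 for nuclei count: percent of the per-plate median nuclei count of sample wells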); conditions: exon1htt(103Q)mCFP cell line, aggregate imaging, at 2 µM; inhibition of aggregation: stronger effect = higher value; nuclei count: measured here: cell count, toxicity
[3] = inhibitors of E-selectin induction by TNFa, primary screen, imaging, HUVEC, immunofluorescence, MLSMR starter and 10KST1 sets (AID 487;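 active = visually confirmed hit in the image check and inhibition above 20%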;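 for inhibition: signal is fraction of cell area covered by stained E-selectin grains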;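 for nuclei count: 100% = median nuclei count of all wells on the same plate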); conditions: HUVEC TNFalpha-induced E-selectin immunofluorescence imaging, at 2 µM; inhibition: stronger effect = higher value; nuclei count: measured here: cell number, toxicity
[4] = target: Voltage-gated potassium channel subunit beta-2 (Rattus norvegicus) (UniProt P62483); test: KvBeta enzyme negative modulators, primary screen, biochemical, NADPH fluorescence (AID 622;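 active = fluorescence slope higher than the sample average by over 3 SD, cut at about -0.22 in these data, passing the limit was not always enough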;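 note: slope of raw intensity against log time taken from 70 to 1610 s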); conditions: recombinant KvBeta, 4-cyanobenzaldehyde reduction, at 10 µM, stronger effect = higher value
[5] = target: Voltage-gated potassium channel subunit beta-2 (Rattus norvegicus) (UniProt P62483); test: KvBeta positive modulators, primary screen, biochemical, NADPH fluorescence (AID 623;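 active = NADPH fluorescence slope more negative than the mean of all samples by about 3 SD, 99.7% confidence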;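 note: fluorescence intensity change per second fitted from 20 to 320 s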); conditions: Recombinant KvBeta, NADPH fluorescence decrease slope, 10 min; at 10 µM; stronger effect = lower value
[6] = target: Alpha-2C adrenergic receptor (Homo sapiens) (UniProt P18825); test: modulators of alpha2C/GIRK thallium flux, primary screen, cell-based, HEK293 alpha2C/GIRK1/2 (AID 624); conditions: thallium flux BTC fluorescence, at 10 µM, actives lie on both sides;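 note: slope of fluorescence ratio to pre-addition baseline per second over 15 to 24 s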
[7] = inhibitors of Sendai virus-induced IRF3 signaling, primary screen, TLR/RLR signaling modifier project, cell-based, Sendai virus stimulus, luciferase, 10K MLSCN set (AID 602276;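 active = inhibition at or above 50% at 10 µM; inactive = inhibition below 50%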;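 note: firefly luciferase from ISG56 promoter only with Renilla not read in this screen; 0% = Sendai virus plus DMSO and 100% = medium plus DMSO without virus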); conditions: HEK293 RL24 IRF3 luciferase reporter, at 10 µM, stronger effect = higher value
[8] = inhibitors of poly I:C-induced TLR3 signaling, primary screen, cell-based, poly I:C stimulus, luciferase, 10K MLSCN set (AID 602277;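 active = inhibition of the reporter signal at or above 50%; inactive = inhibition below 50%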); conditions: HEK293-TLR3 RL24 IRF3 luciferase reporter, at 10 µM, stronger effect = higher value

Chain of Alpha-2C adrenergic receptor (Homo sapiens) (P18825 whole entry, looked up): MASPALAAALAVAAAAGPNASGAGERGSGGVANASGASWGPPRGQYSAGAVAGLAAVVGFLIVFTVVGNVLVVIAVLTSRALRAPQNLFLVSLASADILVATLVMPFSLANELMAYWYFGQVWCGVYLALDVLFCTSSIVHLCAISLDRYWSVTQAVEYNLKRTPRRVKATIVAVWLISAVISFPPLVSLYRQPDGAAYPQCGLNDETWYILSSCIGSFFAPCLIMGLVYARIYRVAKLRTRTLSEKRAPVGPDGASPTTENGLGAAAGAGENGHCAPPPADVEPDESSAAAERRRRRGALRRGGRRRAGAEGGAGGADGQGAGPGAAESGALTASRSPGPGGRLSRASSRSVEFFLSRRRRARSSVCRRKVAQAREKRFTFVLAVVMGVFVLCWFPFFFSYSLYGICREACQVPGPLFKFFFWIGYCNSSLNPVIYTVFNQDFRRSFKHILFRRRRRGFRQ
Chain of Voltage-gated potassium channel subunit beta-2 (Rattus norvegicus) (P62483 whole entry, looked up): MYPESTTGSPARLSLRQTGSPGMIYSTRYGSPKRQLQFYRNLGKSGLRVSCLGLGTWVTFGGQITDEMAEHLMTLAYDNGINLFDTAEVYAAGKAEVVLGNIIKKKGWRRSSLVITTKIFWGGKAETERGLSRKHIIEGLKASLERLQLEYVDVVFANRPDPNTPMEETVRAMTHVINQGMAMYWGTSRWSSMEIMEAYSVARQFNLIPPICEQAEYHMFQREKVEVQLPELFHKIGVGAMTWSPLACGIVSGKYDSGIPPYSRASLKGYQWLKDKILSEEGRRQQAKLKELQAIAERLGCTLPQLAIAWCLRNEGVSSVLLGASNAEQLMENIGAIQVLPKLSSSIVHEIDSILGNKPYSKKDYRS

Structure (SMILES) | cell count [1] | inhibition [1] | inhibition of aggregation [2] | nuclei count [2] [%] | inhibition [3] | nuclei count [3] [%] | fluorescence slope [4] | NADPH fluorescence slope [5] | slope [6] | inhibition [7] | inhibition [8]
N#Cc1ccccc1Cn1c(=O)n(Cc2ccc(C(=O)NCc3ccco3)cc2)c(=O)c2sccc21 | 865 | -0.6% (inactive) | 9.3% (inactive) | 120 | -55.6% (inactive) | 115 | -0.577 (inactive) | -4.1e-05 (inactive) | 0.00686 (inactive) | 11.4% (inactive) | 17.2% (inactive)
O=C(c1cccnc1)N1CCc2ccccc21 | 414 | 3% (inactive) | 1.6% (inactive) | 108 | 24.6% (inactive) | 95.4 | -0.468 (inactive) | 1.9e-05 (inactive) | 0.00635 (inactive) | 10% (inactive) | 43.9% (inactive)
CC(=O)Nc1c(C(=O)C2CC2)oc2ccccc12 | 514 | 2.2% (inactive) | -10.5% (inactive) | 102 | -8.1% (inactive) | 117 | -0.448 (inactive) | -2.5e-05 (inactive) | 0.00698 (inactive) | -3.28% (inactive) | 2.69% (inactive)
O=C1c2ccccc2S(=O)(=O)N1CC(O)Cn1c2ccccc2c2ccccc21 (stereo not drawn) | 397 | 1% (inactive) | 8.8% (inactive) | 105 | -121% (inactive) | 118 | -0.421 (inactive) | -4.3e-05 (inactive) | 0.00434 (inactive) | 5.13% (inactive) | 30.2% (inactive)
CN1CCC(NC(=O)c2cccs2)CC1 | 575 | 8.5% (inactive) | -27.2% (inactive) | 88.6 | -16.6% (inactive) | 112 | -0.547 (inactive) | -5e-05 (inactive) | 0.00687 (inactive) | 8.43% (inactive) | 33.8% (inactive)
O=C(CSc1nnc(-c2ccncc2)o1)Oc1ccccc1 | 662 | -2.6% (inactive) | -12.9% (inactive) | 109 | -84.7% (inactive) | 109 | -0.39 (inactive) | -5.2e-05 (inactive) | 0.00449 (inactive) | 16.3% (inactive) | 13.7% (inactive)
O=C1CC(c2cccs2)CC2=C1C(c1ccccc1)n1ncnc1N2 (stereo not drawn) | 577 | 3.1% (inactive) | 4.6% (inactive) | 90.7 | -72.5% (inactive) | 98.9 | -0.597 (inactive) | 4.2e-06 (inactive) | 0.00446 (inactive) | 13.5% (inactive) | 25.2% (inactive)
Cn1cnc(S(=O)(=O)NCc2cccs2)c1 | 417 | 10.8% (inactive) | -26.8% (inactive) | 101 | -43.8% (inactive) | 132 | -0.541 (inactive) | 3.3e-05 (inactive) | 0.00567 (inactive) | -2.25% (inactive) | 6.69% (inactive)
Cc1nnc(NC(=O)CSc2nc3c(c(=O)n2C)SC(C)C3)s1 (stereo not drawn) | 734 | -4.3% (inactive) | -22.2% (inactive) | 98.5 | -7.8% (inactive) | 104 | -0.536 (inactive) | -6.2e-05 (inactive) | 0.00476 (inactive) | 13.8% (inactive) | 34.3% (inactive)
CCOc1ncccc1C(=O)Nc1ccc(Cl)cc1 | 861 | -15% (inactive) | -9.2% (inactive) | 121 | -36.9% (inactive) | 105 | -0.44 (inactive) | -3.2e-06 (inactive) | 0.0068 (inactive) | 10.1% (inactive) | 35.6% (inactive)
CCOc1ccccc1C(=O)NC(C)c1ccc2c(c1)OCO2 (stereo not drawn) | 368 | 0.8% (inactive) | 0.3% (inactive) | 122 | -6.7% (inactive) | 92.4 | -0.523 (inactive) | -5.4e-05 (inactive) | 0.00595 (inactive) | 15.1% (inactive) | -8.04% (inactive)
CC(O)c1cc2c(cc1NC(=O)c1cnn3c1NC(c1ccco1)CC3C(F)(F)F)OCO2 (stereo not drawn) | 656 | 8.7% (inactive) | -12% (inactive) | 109 | -56.3% (inactive) | 98.9 | -0.583 (inactive) | 3.4e-05 (inactive) | 0.00628 (inactive) | 9.47% (inactive) | 20.2% (inactive)
O=C(CCS(=O)(=O)c1cc(Br)cc2c1N(C(=O)C1CC1)CC2)NCC1CCCO1 (stereo not drawn) | 415 | -0.6% (inactive) | -16.1% (inactive) | 105 | -15.8% (inactive) | 85.8 | -0.314 (inactive) | -1.2e-05 (inactive) | 0.00703 (inactive) | 12.5% (inactive) | -10.9% (inactive)
COc1ccccc1-c1nc2n(n1)C(c1cccs1)C(C(=O)Nc1cccnc1)=C(C)N2 (stereo not drawn) | 446 | 16.2% (inactive) | -15.2% (inactive) | 57.9 | 7.4% (inactive) | 98.9 | -0.587 (inactive) | -3.8e-05 (inactive) | 0.00515 (inactive) | -11.5% (inactive) | -7.18% (inactive)
CCOC(=O)N1CCN(CC(O)COc2ccccc2C(C)CC)CC1 (stereo not drawn) | 631 | -12.4% (inactive) | 0.6% (inactive) | 100 | -35.9% (inactive) | 122 | -0.612 (inactive) | -1.6e-05 (inactive) | 0.00663 (inactive) | 10.8% (inactive) | 35.4% (inactive)
CC(=O)N(C(C)=O)c1ncc2c([nH]c3ccccc32)c1C#N | 320 | 2.1% (inactive) | -79% (inactive) | 2.8 | 0.9% (inactive) | 117 | -0.406 (inactive) | -2.2e-05 (inactive) | 0.00457 (inactive) | 11.7% (inactive) | 15.6% (inactive)
Cc1cccc(-n2ncc3c(NCc4cccnc4)ncnc32)c1 | 670 | -21.7% (inactive) | 9.2% (inactive) | 101 | -18.5% (inactive) | 119 | -0.555 (inactive) | -3.3e-05 (inactive) | 0.00696 (inactive) | -49.1% (inactive) | -205% (inactive)
CCOc1ccc(NC(=O)CN(c2cc(C)cc(C)c2)S(=O)(=O)c2c(C)noc2C)cc1 | 785 | -1.1% (inactive) | 23.6% (inactive) | 99.2 | -14.8% (inactive) | 105 | -0.574 (inactive) | 1.1e-05 (inactive) | 0.0058 (inactive) | 13.8% (inactive) | -22.3% (inactive)
COc1cccc(-c2csc3nnc(SCC(=O)c4ccc(NC(C)=O)cc4)n23)c1 | 452 | 0% (inactive) | 21.2% (inactive) | 106 | -116% (inactive) | 176 | -0.47 (inactive) | 0.000104 (inactive) | 0.00779 (inactive) | 8.19% (inactive) | 17.5% (inactive)
Cc1ccc(-n2ncc(C(=O)N3CCc4ccccc4C3)c2NC(=O)c2ccco2)cc1C | 425 | 10.2% (inactive) | -0.3% (inactive) | 100 | 0.3% (inactive) | 114 | -0.415 (inactive) | -9.8e-05 (inactive) | 0.00658 (inactive) | 2.03% (inactive) | 20.1% (inactive)
COc1ccc(C(C)=O)c(OC(=O)c2ccc(OC)c(OC)c2)c1 | 372 | -0.3% (inactive) | 3.6% (inactive) | 88.8 | -76% (inactive) | 100 | -0.376 (inactive) | 8.8e-06 (inactive) | 0.00658 (inactive) | 13.2% (inactive) | 22.8% (inactive)
CCOc1ccc(NC(=O)CN(C)CC(=O)NC2CCCc3ccccc32)cc1OCC (stereo not drawn) | 451 | 14.9% (inactive) | -6.5% (inactive) | 110 | 10.8% (inactive) | 100 | -0.288 (inactive) | -1.1e-05 (inactive) | 0.00604 (inactive) | 8.91% (inactive) | 26.6% (inactive)
CCOCCCNC(=O)CC1Oc2ccc(C)cc2NC1=O (stereo not drawn) | 595 | -6.2% (inactive) | 8.5% (inactive) | 107 | -6.5% (inactive) | 121 | -0.525 (inactive) | -3.6e-05 (inactive) | 0.00596 (inactive) | 5.01% (inactive) | 19.8% (inactive)
CC1CCN(S(=O)(=O)c2cccc(C(=O)Nc3ccccn3)c2)CC1 | 338 | -4.3% (inactive) | 26.3% (inactive) | 78 | 4.5% (inactive) | 90.4 | -0.338 (inactive) | -4.1e-05 (inactive) | 0.00478 (inactive) | 18.4% (inactive) | 23.9% (inactive)
CCn1c(SCC(=O)c2ccc(F)cc2)nnc1-c1ccoc1C | 423 | -19.4% (inactive) | -1.3% (inactive) | 78 | -50.4% (inactive) | 103 | -0.607 (inactive) | 1.4e-05 (inactive) | 0.00696 (inactive) | 6.99% (inactive) | 11.7% (inactive)
CCOC(=O)N1CCN(c2c(N3CCc4ccccc4C3)c(=O)c2=O)CC1 | 558 | 1.2% (inactive) | 13.2% (inactive) | 102 | -46.4% (inactive) | 122 | -0.538 (inactive) | -2.6e-05 (inactive) | 0.00721 (inactive) | 10.9% (inactive) | 16.4% (inactive)
COc1cccc(NC(=O)C2CCCN(S(=O)(=O)c3cccc4cccnc34)C2)c1 (stereo not drawn) | 604 | -1.7% (inactive) | 25.4% (inactive) | 90.7 | -62.8% (inactive) | 106 | -0.559 (inactive) | -2e-05 (inactive) | 0.00606 (inactive) | 2% (inactive) | 23.1% (inactive)
CCOC(=O)CNC(=O)Nc1nnc(-c2ccc(OCC)cc2)o1 | 486 | -30.9% (inactive) | 3.3% (inactive) | 91.3 | -12.6% (inactive) | 103 | -0.591 (inactive) | 2.1e-05 (inactive) | 0.00589 (inactive) | -14.6% (inactive) | -13.9% (inactive)
